Source: ChEMBL document CHEMBL4513216, “Probing the Open Global Health Chemical Diversity Library for Multistage-Active Starting Points for Next-Generation Antimalarials” (ACS Infect Dis, 2020)
Screen size: about 68,000 compounds; about 2,700 (4%) showed an effect of 50% or more. The entries come from a sample that favours strong results as a whole.

What follows are compounds tested on Plasmodium berghei (assay: Screen against P. berghei liver stage (PbLuc), transformed with Luciferase, at 2uM). Details: tested at 2 uM.
Type: functional, HepG2

Row | SMILES | INHIBITION [%]
1 | Cc1cc(N2Cc3cnn(CCO)c3C2)nc(-c2ccccc2O)n1 | 53.55
2 | COCCC(=O)N1C[C@@H]2CC[C@H]1CN(C1Cc3ccccc3C1)C2 | 28.97
3 | O=C(O)[C@]12CCCN(Cc3ccccc3)C[C@H]1CN(c1ncccn1)C2 | -0.75
4 | CCCS(=O)(=O)N1CCc2nc(N3CCOCC3)nc(N(C)C)c2C1 | 40.64
5 | Fc1cccc2ncnc(NCCCc3ccncc3)c12 | 54.3
6 | O=C(COCc1ccco1)Nc1cc(C(F)(F)F)c[nH]c1=O | 66.2
7 | COCCN1CC[C@]2(CN(C(=O)c3ccc[nH]3)C[C@H]2C)C1=O | 16.21
8 | O=C(c1cnccn1)N1CCOC2(CCN(Cc3ccsc3)CC2)C1 | -3.36
9 | O=C(CS(=O)(=O)C1CCCC1)NC1CCCc2cc(OC(F)F)ccc21 (configuration not stated) | 14.88
10 | O=S(=O)(c1ccc2c(c1)OCCO2)N1CCC(OCc2ccccn2)C1 (configuration not stated) | -26.14
11 | Cc1ccc(CN2CCN(c3cncc(N(C)C)n3)CC2=O)cc1C | 27.72
12 | CCc1cnc(N2CC[C@H]3[C@@H]2CCC(=O)N3CC2CCOCC2)nc1 | 8.37
13 | O=C(CCc1nc(Cl)n[nH]1)N1CCC2(CCCN(CC3CCC3)C2=O)C1 (configuration not stated) | 57.34
14 | CCCS(=O)(=O)N[C@H]1CN(c2ncccc2C(N)=O)C[C@@H]1C(C)C | -50.23
15 | Cc1nc2c(C(=O)N[C@H]3C[C@H]4CN(C)CCN4C3)cccc2[nH]1 | -51.5
16 | O=c1c2cc3c(cc2nnn1Cc1ccccc1Cl)OCCO3 | -15.25
17 | CNc1nc(CNC(=O)Nc2cccc(Cl)c2Cl)cs1 | 61.09
18 | O=S(=O)(NC1CCC12CCN(CC1CC1)CC2)c1ccccc1 (configuration not stated) | -3.36
19 | CCc1nc(CNc2nc3c(s2)c(C)nn3C)cs1 | 51.4
20 | Cn1ccnc1CN1CCC2(CC1)CN(c1cncnc1)C(=O)CO2 | 7.71
21 | O=C(Nc1cccnc1-n1cc(Cl)cn1)C1CC1 | -43.89
22 | c1cnn(-c2ccc(CCNC3CCN(C4CC4)C3)cc2)c1 (configuration not stated) | 27.73
23 | CS(=O)(=O)c1ccccc1NC(=O)N[C@@H]1c2ccccc2C[C@@H]1O | -11.32

Row | SMILES | INHIBITION [%]
24 | O=C(c1ccc2ccccc2c1)C1CCCN(C(=O)Cn2cncn2)C1 (configuration not stated) | 25.9
25 | Cc1cnc2c(S(=O)(=O)NC3CCS(=O)(=O)C3)cccc2c1 (configuration not stated) | -15.28
26 | CC(=O)Nc1nc(C(=O)NCc2ccc(N3CCOC(C)C3)nc2)cs1 (configuration not stated) | 13.36
27 | CC(C)(O)CN1CCN(C(=O)c2ccn(-c3cccc(F)c3)n2)CC1 | 65.76
28 | CC(C)CCN1C[C@@H]2C[C@H](C(=O)Nc3cccnc3)[C@H](C1)O2 | 26.76
29 | Cn1cc(N2CCC(NC(=O)c3ccccc3Cl)C2=O)cn1 (configuration not stated) | 28.95
30 | CO[C@H]1CCN(C(=O)c2cc(C)on2)[C@H]1Cc1ccncc1 | -11.88
31 | CO[C@H]1COCCN(C(=O)c2cc(C)oc2C(F)(F)F)C1 | 35.89
32 | CN(C)CCN1CCO[C@@H]2CN(C(=O)Cc3ccsc3)CC[C@@H]2C1 | -19.51
33 | COc1ccc(C[C@H]2CN(C(=O)CS(C)(=O)=O)CC[C@H]2OC)cc1 | 39.18
34 | Cc1cn2nc(N3CCN(Cc4c(C)noc4C)CC3)sc2n1 | -4.99
35 | c1cc(CN2CCC3(CCOCC3COCC3CC3)CC2)co1 (configuration not stated) | 39.18
36 | COC(=O)c1cccc2nc([C@H]3CCN(Cc4ccccc4C)C3)oc12 | 33.14
37 | O=C(CC1CC1)N[C@@H]1CN(C(=O)c2cccs2)C[C@@H]2CCCO[C@@H]21 | 45.36
38 | CC(=O)NCCC1CCCCN1S(=O)(=O)c1cccc(F)c1 (configuration not stated) | 50.91
39 | Cc1cc(CNc2ccc3nc(C4CC4)sc3c2)no1 | 53.63
40 | O=C1CSC(c2ccc(O)cc2)c2sccc2N1 (configuration not stated) | 17.94
41 | O=C(CCC(=O)N1CCCC1c1ccsc1)N1CCOCC1 (configuration not stated) | -26.92
42 | c1cncc(COCc2nnc3n2CCN(Cc2ccco2)C3)c1 | -8.22
43 | O=C(NCC1OCCc2cn(CC3CCOCC3)nc21)c1ccsc1 (configuration not stated) | -40.44
44 | Cc1nn(C)c(N2CCOCC2)c1CNCc1ccc2c(c1)OCO2 | 18.01
45 | Cc1cccc(CN2CCC(C3Nc4ccccc4S(=O)(=O)N3)CC2)n1 (configuration not stated) | 7.38
46 | Cc1ccc(-c2nnc(CN3CCOC(Cn4cncn4)C3)o2)cc1 (configuration not stated) | 51.46

Row | SMILES | INHIBITION [%]
47 | CC(=O)c1cc(CC(=O)NCc2cccc(F)c2F)cs1 | 36.26
48 | CN1CCCC[C@@H]2[C@H]1[C@@H](c1ccccc1)CCN2C(=O)c1ccccc1 | -60.34
49 | CC(C(=O)Nc1ccnn1C(C)C)N1CCN(Cc2ccccc2)CC1 (configuration not stated) | 47.68
50 | Cc1cc(C)c(CNC(=O)N2CCN(c3ccccn3)CC2)c(=O)[nH]1 | 7.64
51 | Cc1cc(C(=O)N2C[C@@H]3C(CN(C)CCc4ccccn4)[C@@H]3C2)c(C)o1 (some centres not stated) | 33.7
52 | Cc1noc([C@H]2CC[C@@H]3[C@@H](CCN3S(=O)(=O)C3CC3)O2)n1 | 1.83
53 | O=C1N(CCc2ccccc2)CCCC12CCN(C(CO)CO)C2 (configuration not stated) | 57.92
54 | CCc1cnc(CN(C)C2CCN(CCc3ccccn3)C2)o1 (configuration not stated) | -3.88
55 | COc1ccnc(N2CCC(OCCN3CCCCC3)C2)n1 (configuration not stated) | -53.64
56 | O=C(COc1coc(CN2CCOCC2)cc1=O)Nc1ccc(Cl)cc1 | 16.49
57 | CN1CCN(CC[C@@H]2CC[C@H](O)[C@@H](C(=O)Nc3ccccc3)O2)CC1 | 29.85
58 | CN(Cc1ccc([S+](C)[O-])cc1)c1ccc(Br)cn1 (configuration not stated) | 67.28
59 | CN(Cc1nc2ccccc2c(=O)[nH]1)C1CC(=O)N(C2CC2)C1=O (configuration not stated) | -68.81
60 | CCc1noc(C2CCCCN2C(=O)c2ccc3c(c2)OCO3)n1 (configuration not stated) | 25.67
61 | CC1(C)CC(N(Cc2ccccc2)Cc2cccnc2)CC(C)(C)N1 | 26.52
62 | c1ccc(-c2nc(CN3CCOC(Cn4cccn4)C3)co2)cc1 (configuration not stated) | 62.13
63 | CCc1csc(CNc2nc3c(s2)c(C)nn3C)n1 | 28.14
64 | Cc1cc(NC(=O)NCC(O)c2ccc(F)c(F)c2)n(C)n1 (configuration not stated) | -12.19
65 | O=C(NCCc1ccsc1)c1ccoc1 | 52.08
66 | Cn1c(C2CC2)nc2c1CCN(CCOc1ccc(C#N)cc1)C2 | 55.52
67 | COc1ccc(Cl)cc1-n1nc(C2CCCC2)nc1Cn1cnnn1 | 31.51
